This passage reports Potency and activity (max response) results from PubChem BioAssay (NCATS).

Molecules are shown by their SMILES. Several values for one entry are separate records, joined by “and”; a condition that tells them apart may be missing. Equal values may be shown once. Inconclusive results are not listed. A number with no mark means an inactive call. Activity calls are given as the source filed them. Calls follow the shape of the dose curve; as a rule, active = well fitted curve in the direction sought with a large enough effect; inconclusive = small, poorly fitted or top-dose-only effect, or another doubt; inactive = no such curve, though single readings can be large; an effect the other way counts as inactive or inconclusive.

The nature of experiment [1]: Viability qHTS for spleen associated tyrosine kinase inhibitor (SYKi) naive MV4-11 cells (AID 1963823). Also: nearly all actives have a fitted effect of over 40% in size. Also: potency is read from the fitted curve at half-maximal effect. An outline of the steps: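 SYKi-naive MV4-11 AML cells, 500 per well, were exposed to library compounds for 72 hr at 37 C, 5% CO2. Viability was then read by CellTiter-Glo luminescence after 10 min at room temperature.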
(In general: In qHTS, concentration-response curves come from the screen itself.)

Experiment [2] can be described thus: Quantitative highthroughput screen to assess conditional lethalithy of NOMO1 cells grown in RPMI1640 with untreated serum (RPMI+s) (AID 1963876). Also: nearly all actives have a fitted effect of over 35% in size. Also: potency is read from the fitted curve at half-maximal effect.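 As to Viability: 100% = DMSO wells and 0% = empty wells without cells.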 An outline of the steps: (§1)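 Each medium arm—HPLM with 10% dialyzed FBS, or RPMI1640 with 5 mM glucose and 10% untreated or dialyzed FBS—was screened against an 11-point, 3-fold compound titration for 48 h at 37 °C, with CellTiter-Glo luminescence as endpoint.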

Experiment [3] is described as follows: Quantitative highthroughput screen to assess conditional lethalithy of NOMO1 cells grown in RPMI1640 with dialyzed fetal bovine serum (RPMI+ds) (AID 1963877). Also: nearly all actives have a fitted effect of over 30% in size. Also: potency is read from the fitted curve at half-maximal effect.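 As to Viability: series mostly up to about 46 µM; 100% = DMSO control wells and 0% = empty wells.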 An outline of the steps: as §1
Experiment [4] can be described thus: Quantitative highthroughput screen to assess conditional lethalithy of NOMO1 cells grown in Human Plasma-Like Medium with dialyzed fetal bovine serum (HPLM+ds) (AID 1963878). Also: nearly all actives have a fitted effect of over 35% in size. Also: potency is read from the fitted curve at half-maximal effect.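 As to Viability: 100% = DMSO wells and 0% = empty wells on each plate.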 An outline of the steps: as §1
A short description of experiment [5]: Quantitative highthroughput screen to assess conditional lethalithy of P12 Ichikawa cells grown in Human Plasma-Like Medium with dialyzed fetal bovine serum (HPLM+ds) (AID 1963879). Also: nearly all actives have a fitted effect of over 35% in size. Also: potency is read from the fitted curve at half-maximal effect. As to Viability: series mostly up to about 46 µM. Conditions: Potency: viability. In short, it runs like this: as §1
Experiment [6] can be described thus: Quantitative highthroughput screen to assess conditional lethalithy of P12 Ichikawa cells grown in RPMI1640 with dialyzed fetal bovine serum (RPMI+ds) (AID 1963880). Also: nearly all actives have a fitted effect of over 35% in size. Also: potency is read from the fitted curve at half-maximal effect.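 As to Viability: 100% = DMSO wells and 0% = empty wells on each plate.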 As to conditions: Potency: P12-Ichikawa viability. In short, it runs like this: as §1
Experiment [7] is described as follows: Quantitative highthroughput screen to assess conditional lethalithy of P12 Ichikawa cells grown in RPMI1640 with untreated serum (RPMI+s) (AID 1963881). Also: nearly all actives have a fitted effect of over 35% in size. Also: potency is read from the fitted curve at half-maximal effect.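 As to Viability: series mostly up to about 46 µM; 100% = DMSO wells and 0% = empty wells without cells.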 As to conditions: Potency: viability. In short, it runs like this:
as §1

A short description of experiment [8]: Quantitative highthroughput screen to assess conditional lethalithy of SEM cells grown in Human Plasma-Like Medium with dialyzed fetal bovine serum (HPLM+ds) (AID 1963882). Also: nearly all actives have a fitted effect of over 35% in size. Also: potency is read from the fitted curve at half-maximal effect. As to Viability: series mostly up to about 46 µM. An outline of the steps: as §1
Experiment [9] is described as follows: Quantitative highthroughput screen to assess conditional lethalithy of SEM cells grown in RPMI1640 with unreated serum (RPMI+s) (AID 1963883). Also: nearly all actives have a fitted effect of over 35% in size. Also: potency is read from the fitted curve at half-maximal effect.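 As to Viability: 100% = DMSO wells and 0% = empty wells without cells.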 An outline of the steps:
as §1

Experiment [10] can be described thus: Quantitative highthroughput screen to assess conditional lethalithy of SEM cells grown in RPMI1640 with dialyzed fetal bovine serum (RPMI+ds) (AID 1963884). Also: nearly all actives have a fitted effect of over 35% in size. Also: potency is read from the fitted curve at half-maximal effect.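 As to Viability: series mostly up to about 46 µM; 100% = DMSO control wells and 0% = empty wells without cells.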 In short, it runs like this: as §1
Experiment [11] is described as follows: Cellular viability qHTS for adrenocortical cancer (ACC) cell line SW-13 (AID 1963989).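 Also: cells grown in serum-free medium with ITS supplement; % is scaled to controls: 0 for no effect and ±100 for the full control effect; nearly all actives have a fitted effect of over 65% in size.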 Conditions: SW-13 ACC cells viability, CellTiter-Glo, 48 h; activity (max response): hits give low values. An outline of the steps:
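Here, serum-free SW-13 cultures were dosed up to 46 uM. Following 48 h, ATP-dependent luminescence (CellTiter-Glo) reported viable cells, and logistic modeling produced IC50 values.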

Experiment [12] can be described thus: Cellular viability qHTS for adrenocortical cancer (ACC) cell line NCI-H295R (AID 1963990). Also: nearly all actives have a fitted effect of over 60% in size. Also: potency is read from the fitted curve at half-maximal effect. An outline of the steps:
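Viability of NCI-H295R after 48 h of treatment (final up to 46 uM) measured through cellular ATP luminescence.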

The nature of experiment [13]: Viability qHTS for spleen associated tyrosine kinase inhibitor (SYKi) drug resistant MV4-11 cells (AID 1963824). Also: nearly all actives have a fitted effect of over 35% in size. Also: potency is read from the fitted curve at half-maximal effect. An outline of the steps:
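SYK-inhibitor-resistant MV4-11 AML cells were seeded at 500 per well onto compound and cultured 72 hours (37 °C, 5% CO2). CellTiter-Glo was then added, and after 10 min at room temperature, luminescence gave viability.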

`N#Cc1c(O)c2c(-c3ccc(-c4ccccc4O)cc3)csc2[nH]c1=O`: the Potency entry in experiment [1], in [2], in experiment [3], in experiment [4], in experiment [5] and in experiment [6] was “inactive” throughout. In addition, the Potency entry in experiment [7], in [8], in experiment [9], in [10] and in [12] was “inactive” in each case. The activity (max response) in experiment [11] is 4.91%.
Consider `NC(=O)Cc1cccc(C(=O)c2ccccc2)c1N`, for which the Potency result in [1], in [2], in [3], in experiment [4], in [5] and in experiment [6] was “inactive” each time. The Potency result in experiment [7] is “inactive”. For the same molecule, in [11], the activity (max response) is 0.0063%.
With `Clc1ccc(C(c2ccccc2Cl)C(Cl)Cl)cc1` (stereo not drawn), the Potency entry in [1], in [2], in experiment [3], in [4], in [5] and in [6] was “inactive” each time. Also, in experiment [7], the Potency result is “inactive”. Moreover, the Potency in experiment [12] is 13 µM (active).
`CN1CCCC(CC2c3ccccc3Sc3ccccc32)C1` (stereo not drawn): the Potency in [1] was 18.8 µM (active); in [13] it was 16.8 µM (active); in experiment [12] it was 18.4 µM (active).
Take `C[N+](C)(CCOc1ccccc1)Cc1cccs1`: the Potency entry in experiment [1], in experiment [13] and in experiment [12] was “inactive” each time.
In the case of `Cc1c(CCOc2ccc(C(=O)O)cc2)c2cc(Cl)ccc2n1C(c1ccccc1)c1ccccc1`, the Potency entry in experiment [1], in experiment [2], in experiment [3], in experiment [4], in experiment [6] and in experiment [8] was “inactive” throughout. The Potency result in experiment [9] and in [12] was “inactive” each time. In addition, the Potency in experiment [5] is 14.8 µM (active). Moreover, in experiment [11], the activity (max response) was -0.782%.
With `CC1(C)Cc2c(sc(NC(=S)NC(=O)c3ccccc3)c2C(=O)O)CO1`, the Potency in experiment [1] was 14.8 µM (active). Also, the Potency result in experiment [2], in [3], in [4], in [5], in experiment [6] and in experiment [7] was “inactive” each time. Besides, the Potency entry in experiment [9], in experiment [10] and in experiment [12] was “inactive” in each case. Also, in experiment [11], the activity (max response) was 11%.
Turning to `CN(C)c1cccc(-c2c3c(=O)n(-c4ccccc4Cl)[nH]c3cc(=O)n2C)c1`, the Potency entry in experiment [1] and in [12] was “inactive” in each case. Further, the Potency in experiment [2] is 0.933 µM (active); in experiment [3], 0.831 µM (active); in experiment [4] it was 0.588 µM (active); in experiment [5] it was 0.831 µM (active); in experiment [6] it was 1.17 µM (active); in experiment [7] it was 1.05 µM (active). In addition, the Potency in experiment [8] was 1.05 µM (active); in experiment [9], 1.05 µM (active); in experiment [10] it was 0.831 µM (active). The activity (max response) in [11] was -1.86%.
Take `Cc1n[nH]c(C)c1Cc1sc2c(c1C(=O)N1C[C@H](O)CO1)c(=O)n(C)c(=O)n2CC(C)C`: the Potency entry in experiment [1], in experiment [2], in [3], in experiment [4], in experiment [5] and in experiment [6] was “inactive” each time. Also, the Potency entry in experiment [7] and in [10] was “inactive” each time. In addition, in experiment [11], the activity (max response) was 15%.
As for `COc1c(C)c2c(c(O)c1C/C=C(\C)CCC(=O)OCCN1CCOCC1)C(=O)OC2`, the Potency is 1.5 µM (active) and 332 nM (active) in experiment [1]; 1.19 µM (active) and 833 nM (active) in [13]; 1.26 µM (active) in experiment [12].
In the case of `CC(=O)[C@H]1CC[C@H]2[C@@H]3CC=C4C[C@@H](O)CC[C@]4(C)[C@H]3CC[C@]12C`, the Potency in experiment [1] is 5.96 µM (active). Further, the Potency result in [2], in experiment [3], in [4], in experiment [5], in experiment [6] and in [7] was “inactive” throughout. The Potency result in experiment [8], in experiment [9], in [10] and in experiment [12] was “inactive” in each case. In addition, the activity (max response) in [11] is 14.9% and 3.3%.
Regarding `CC1=NN(c2ccccc2)C(=O)C1`, the Potency in experiment [1] was 11.9 µM (active). In addition, the Potency entry in experiment [2], in [3], in experiment [4], in experiment [5], in experiment [6] and in experiment [7] was “inactive” throughout. Moreover, the Potency result in [8], in [9], in [10] and in [12] was “inactive” in each case. Also, the activity (max response) in [11] was 8.8% and -4.32%.
With `Cc1nnn(C)c1-c1cnc2c3ccc(C(C)(C)O)cc3n([C@H](c3ccccc3)C3CCOCC3)c2c1`, the Potency in experiment [1] was 0.0042 µM (active); in [13] it was 0.003 µM (active); in experiment [12], 0.178 µM (active).
The matching figures for `COC1(c2sc3c(N4CCOCC4)nc(-c4cnc(N)nc4)nc3c2C)COC1`: 0.231 µM (active), 0.411 µM (active) and 0.501 µM (active).
For the molecule `Cc1ccc(-n2nc(C(C)(C)C)cc2NC(=O)Nc2ccc(OCCN3CCOCC3)c3ccccc23)cc1`, the Potency in experiment [1] is 8.2 µM (active); in experiment [8], 10.5 µM (active); in experiment [9] it was 0.132 µM (active). Further, the Potency result in experiment [2], in experiment [3], in [4], in experiment [5], in experiment [6] and in experiment [12] was “inactive” in each case. In experiment [11], the activity (max response) is -16.6%.
Take `O=S(=O)(c1cccc2c(I)cccc12)N1CCCNCC1`: the Potency is 7.42 µM (active) in experiment [1], 16.4 µM (active) in [13] and 25.1 µM (active) in experiment [12].
On to `COc1ccc(C2Sc3ccccc3N(CCN(C)C)C(=O)C2OC(C)=O)cc1` (stereo not drawn), for which the Potency entry in experiment [1], in experiment [2], in [3], in experiment [4], in experiment [5] and in [6] was “inactive” in each case. Also, the Potency entry in experiment [7], in experiment [8], in [9] and in [10] was “inactive” throughout.
Turning to `O=C1C(c2c(O)[nH]c3ccccc23)=Nc2ccccc21`, the Potency result in experiment [1], in experiment [2], in [3], in [4], in experiment [5] and in experiment [6] was “inactive” throughout. The Potency result in experiment [7], in experiment [8], in [9], in experiment [10] and in experiment [12] was “inactive” each time. For the same molecule, in [11], the activity (max response) was -5.8%.
Take `CN(C)c1ccc(Nc2nc(N)n(C(=O)c3c(F)cccc3F)n2)cc1`: the Potency in experiment [1] is 3.66 µM (active); in [3], 11.8 µM (active). Further, the Potency entry in [2] was “inactive”.
Turning to `CC(C)[C@H]1C(=O)N[C@@H](CCCN=C(N)N)C(=O)NCC(=O)N[C@@H](CC(=O)O)C(=O)N[C@H](Cc2ccccc2)C(=O)N1C`, the Potency entry in experiment [1], in experiment [13] and in experiment [12] was “inactive” each time.
In the case of `C=CC[C@@H]1/C=C(\C)C[C@H](C)C[C@H](OC)[C@H]2O[C@@](O)(C(=O)C(=O)N3CCCC[C@H]3C(=O)O[C@H](/C(C)=C/[C@@H]3CC[C@@H](O)[C@H](OC)C3)[C@H](C)[C@@H](O)CC1=O)[C@H](C)C[C@@H]2OC`, the Potency in experiment [1] was 18.6 µM (active); in experiment [13] it was 14.8 µM (active). Besides, the Potency entry in experiment [12] is “inactive”.
